This is an account of results in the supplement of paper PMC9950053.

Structures can show the parent of a compound that is named as a salt.

The subject of the assay is Danio rerio larvae (5 dpf). Description: combined optomotor response (time in upper well half, down vs up moving lines, periods 7-14) minus DMSO control (percentage points); higher = stronger optomotor response than DMSO larvae. To be noted: 10 µM; exposure time: 3 h pre-incubation + 3 h imaging. The protocol:
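Wild-type 5 dpf zebrafish larvae (n=48 per drug, 96-well plates, 28.5 °C) were exposed to Tocris FDA-approved library compounds at 10 µM (0.1% DMSO) for 3 h before and 3 h during imaging. Images were taken every 6 s during visual and acoustic stimuli, and larvae were tracked with Z-LaP Tracker. Each measure is the treated-group mean minus the DMSO control mean (n=844), in percentage points. This mapping covers compounds with 5-character plate codes.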
Consider `COc1ccc(C(CN(C)C)C2(O)CCCCC2)cc1` (stereo unspecified) [Venlafaxine hydrochloride], for which the combined optomotor response was -1.24.
